Experiment [1] has as its target Lysosomal acid glucosylceramidase (Homo sapiens) (UniProt P04062). Description: Glucocerebrosidase-p2 (AID 348; in the data active = potency below about 10 µM; also: potency is read from the fitted curve at half-maximal effect). The settings on record: purified GBA, blue fluorogenic substrate, 40 min. The gist of the method:
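Compounds titrated from 0.6 nM upwards against 0.2 nM enzyme in pH 5.9 citric acid/KH2PO4, taurocholate, tween-20; blue fluorogenic substrate 80 uM, 40 min room temperature, stopped and read Ex 365/Em 440 for AC50.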

Experiment [2] is described as follows: AP1 Signaling Pathway (AID 357; active = well fitted curve in either direction with a large enough effect, not every such curve was filed as active;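 also: ME-180 reporter cells stimulated with EGF at its EC50 level; % is scaled to controls: 0 for no effect and ±100 for the full control effect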). Particulars: ME-180 AP-1-bla reporter, EGF-induced, beta-lactamase ratio, 5 h; at 7.69 µM (top of the series) unless noted. The gist of the method:
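Read-out was the 460nm/530nm emission ratio (excitation 405nm) after CCF4 loading for 2.5 hours at room temperature. Cells carried an AP-1-driven beta-lactamase reporter, were stimulated with EC50 EGF plus compound for 5 hours, and AC50 values came from titrations.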

The target of experiment [3] is Cytochrome P450 1A2 (Homo sapiens) (UniProt P05177). Description: p450-cyp1a2 (AID 410; calls by dose curve; also: potency is read from the fitted curve at half-maximal effect). Particulars: recombinant CYP1A2, luciferin-ME demethylation, luminescence; series mostly up to 57 µM. The gist of the method: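 Inhibition was calculated relative to 57 uM furafylline (full inhibition). The reaction used human CYP1A2 at 20nM with Luciferin-ME at its Km, 100uM, driven by an NADPH-regenerating system for 60 min at room temperature.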
Sequence of Cytochrome P450 1A2 (Homo sapiens) (P05177 whole entry, looked up): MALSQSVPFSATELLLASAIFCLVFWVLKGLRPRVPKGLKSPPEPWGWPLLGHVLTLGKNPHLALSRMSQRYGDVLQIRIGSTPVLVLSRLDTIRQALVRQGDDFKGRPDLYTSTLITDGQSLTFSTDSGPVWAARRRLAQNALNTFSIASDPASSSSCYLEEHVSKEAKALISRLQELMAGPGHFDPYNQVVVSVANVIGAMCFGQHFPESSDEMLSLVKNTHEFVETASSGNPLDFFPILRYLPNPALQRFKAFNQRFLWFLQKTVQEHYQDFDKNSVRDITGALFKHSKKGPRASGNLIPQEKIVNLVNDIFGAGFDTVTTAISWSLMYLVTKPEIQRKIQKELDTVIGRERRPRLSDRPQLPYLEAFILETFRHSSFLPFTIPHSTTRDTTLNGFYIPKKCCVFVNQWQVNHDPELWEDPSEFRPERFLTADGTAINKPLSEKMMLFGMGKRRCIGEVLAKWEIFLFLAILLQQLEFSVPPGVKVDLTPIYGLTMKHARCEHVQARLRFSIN

A short description of experiment [4]: NFAT Signaling Pathway (AID 444; active = well fitted curve in either direction with a large enough effect, not every such curve was filed as active;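 also: carbachol stimulus at about its EC50 of 1 µM final; % is scaled to controls: 0 for no effect and ±100 for the full control effect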). The settings on record: Jurkat NFAT-bla M1, carbachol, beta-lactamase ratio, 5 h; at 7.69 µM (top of the series) unless noted. The gist of the method: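 Jurkat cells with NFAT-driven β-lactamase reporter and co-expressed M1 receptor, stimulated with carbachol (final 1 uM, ~EC50), compound titration, 5 h at 37 °C. CCF4 loaded 1 h at RT; 460/530 nm ratio gave %activity and AC50.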

The nature of experiment [5]: Stat Signaling Pathway (AID 446; active = well fitted curve in either direction with a large enough effect, not every such curve was filed as active;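 also: ME-180 cervical cancer cells given 40 pM IL-6 alongside compound; SIE-controlled beta-lactamase reporter measured as 460/530 nm FRET emission ratio; % is scaled to controls: 0 for no effect and ±100 for the full control effect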). Particulars: ME-180 SIE beta-lactamase reporter, IL-6 stimulated, 5 h; at 7.69 µM (top of the series) unless noted. The gist of the method: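 Reporter line: ME-180 cervical carcinoma, SIE-beta-lactamase. Treatment: compound with 40 pM IL-6, 5 hrs, 37 C, in low-serum OPTI-MEM with 10 mM HEPES pH 7.3. Detection: 460/530 nm fluorescence.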

Experiment [6] addresses Glucocorticoid receptor (Homo sapiens) (UniProt P04150). Description: GR-GFP Redistribution (AID 450;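 active = compounds whose dose series gives a full or clear partial fitted curve of increased nuclear translocation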; also: potency is read from the fitted curve at half-maximal effect). Particulars: U2OS GR-GFP nuclear translocation, laser cytometry, 2 h.
Experiment [7] has the same target. Description: GR-EFC Redistribution (AID 451; calls by dose curve; also: potency is read from the fitted curve at half-maximal effect). Particulars: CHO-K1 GR-EFC translocation, beta-gal luminescence, 2 h. The gist of the method:
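CHO-K1 cells expressing nuclear EA and GR-ED fragments of b-gal; compounds titrated up to 46 uM final, 2 h at 37 C. GR nuclear translocation read as complemented b-gal luminescence after 1 h RT detection.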

In experiment [8] the target is Mitogen-activated protein kinase 10 (Mus musculus) (UniProt Q61831). Nature of the experiment: JNK3 AlphaScreen Assay (AID 530; active = well fitted curve in either direction with a large enough effect, not every such curve was filed as active;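 also: kinase came from lysate of stimulated human HepG2 cells; signal reports phosphorylation of biotinylated GST-cJun 1-79 at Ser73 with 10 µM ATP; % is scaled to controls: 0 for no effect and ±100 for the full control effect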). Particulars: JNK3 lysate, c-Jun phosphorylation; series mostly up to 57.1 µM. The gist of the method:
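qHTS format: compounds tested as titrations against IL-1beta/TNF-alpha-activated HepG2 lysate JNK3 with biotin-GST-cJun substrate and 10 uM ATP at room temperature. Loss of anti-phospho-cJun AlphaScreen signal indicates inhibition.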
A general note: Bead proximity is the source of the signal in Alpha formats.

Experiment [9] concerns the target 3',5'-cyclic-AMP phosphodiesterase 4B (Homo sapiens) (UniProt Q07343). Description: qHTS Assay for Inhibitors of PDE-IV (AID 607; active = well fitted activation curve with a large enough effect in the main read-out, with a control signal flat, not every such curve was filed as active; also: % of control where 0% means no effect). Particulars: HEK293 ACTOne CNG channel cells, membrane potential fluorescence; series mostly up to 22.9 µM. The gist of the method: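 Cell-based read-out of cAMP via a modified cyclic nucleotide-gated channel and membrane potential dye (535/590 nm) in HEK293 cells expressing PDE4 endogenously. Compounds tested up to 22.9 uM final; 100 uM RO 20-1724 reference.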
In general terms: qHTS replaces the single test concentration by a dilution series.

Experiment [10] addresses Cytochrome P450 3A4 (Homo sapiens) (UniProt P08684). Description: qHTS Assay for Activators of Cytochrome P450 3A4 (AID 885). Also: nearly all actives have a fitted effect of over 65% in size. Particulars: recombinant CYP3A4, Luciferin-PPXE luminescence, 60 min; series mostly up to 57.1 µM. The gist of the method:
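Signal was normalized against complete inhibition by 57 uM ketoconazole. The reaction used 20nM CYP3A4 with 25uM Luciferin-PPXE, 10-min compound preincubation and a 60-min NADPH-supported step at RT.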

The nature of experiment [11]: qHTS Assay for Lipid Storage Modulators (AID 1519; calls by dose curve). Particulars: Drosophila S3 cells, BODIPY lipid droplet/cell ratio, laser cytometry, cells loaded with oleic acid; for activity change, negative = inhibition: at 57.5 µM (top of the series). The gist of the method: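 Cells seeded at 5,000 per well were treated with compounds over a concentration series and loaded with oleic acid (400 uM, as added). Lipid droplet fluorescence (488 nm excitation, 500-530 nm channel) was read by laser-scanning cytometry and normalized to 20 uM Triacsin C.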

Experiment [12] concerns the target Dual specificity protein kinase CLK4 (Homo sapiens) (UniProt Q9HAZ1). Nature of the experiment: qHTS Assay for Inhibitors of CDC-like Kinase 4 (Kinase-Glo Assay) (AID 1770). Also: nearly all actives have a fitted effect of over 65% in size. Also: potency is read from the fitted curve at half-maximal effect. The settings on record: recombinant Clk4, Kinase-Glo ATP depletion luminescence; series mostly up to 66.7 µM. The gist of the method:
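Clk4 25 nM, RS peptide 100 uM, ATP 1 uM, pH 7.5 Tris, 10 mM MgCl2, 2.5 mM DTT; 4.5 h RT; ATP depletion read by Kinase-Glo luminescence.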

Experiment [13] addresses Ubiquitin carboxyl-terminal hydrolase 1 (Homo sapiens) (UniProt O94782). Description: Inhibitors of USP1/UAF1: Pilot qHTS (AID 504865).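 Also: rhodamine fluorescence freed from ubiquitin-rhodamine substrate followed over time; top concentration of the series differs between compounds; % is scaled to controls: 0 for no effect and ±100 for the full control effect; nearly all actives have a fitted effect of over 35% in size.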 Particulars: purified USP1/UAF1, Ub-rhodamine cleavage fluorescence; series mostly up to 54.9 µM. The gist of the method: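 Enzyme-free wells gave the negative control, while test wells held 1nM USP1/UAF1 preincubated with compound for 15 min at room temperature. Ub-Rho at 150nM final started the reaction, and fluorescence at 480/540 nm was recorded kinetically.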

Experiment [14] addresses Dual specificity protein kinase CLK4 (Homo sapiens) (UniProt Q9HAZ1). Nature of the experiment: qHTS Assay for Inhibitors of CDC-like Kinase 4 (ADP-Glo Assay) (AID 1771). Also: nearly all actives have a fitted effect of over 70% in size. Also: potency is read from the fitted curve at half-maximal effect. Particulars: recombinant CLK4, ADP-Glo luminescence; series mostly up to 80 µM. The gist of the method:
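Kinase reaction: Clk4 at 25 nM, RS repeat peptide substrate at 100 uM, ATP at 1 uM, 1 hr, room temperature. Product ADP detected as luciferase signal via ADP-Glo.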

The target is the same in experiment [15]. Description: qHTS Assay for Inhibitors of CDC-like Kinase 4 (ADP-FP Assay) (AID 1795).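 Also: recombinant human CLK4 phosphorylating RS repeat peptide at 1 µM ATP; % is scaled to controls: 0 for no effect and ±100 for the full control effect; nearly all actives have a fitted effect of over 60% in size.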 The settings on record: Transcreener ADP fluorescence polarization; series mostly up to 50 µM. The gist of the method: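 Kinase activity was followed as ADP output, converted from fluorescence polarization with a calibration curve. Reactions ran one hour at low ATP (1 uM) with RS peptide substrate.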

The target of experiment [16] is Cytochrome P450 3A4 (Homo sapiens) (UniProt P08684). Description: qHTS Assay for Inhibitors and Substrates of Cytochrome P450 3A4 (AID 884). Also: potency is read from the fitted curve at half-maximal effect; nearly all actives have a fitted effect of over 50% in size. The settings on record: recombinant CYP3A4, Luciferin-PPXE luminescence; series mostly up to 57.1 µM. The gist of the method:
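20 nM human CYP3A4 with 25 uM Luciferin-PPXE (at KM) in 200 mM KPO4, preincubated 10 min with compound; NADPH regeneration started a 60 min RT reaction. Luciferin detected by luminescence, normalized to 57 uM ketoconazole as full inhibition.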

Experiment [17] is described as follows: qHTS Assay for Identification of Small Molecule Agonists for Hypoxia Response Element Signaling Pathway (AID 914; active = well fitted activation curve with a large enough effect in the signal ratio, with a control signal flat, not every such curve was filed as active; the % refers to the signal ratio; also: % of control where 0% means no effect). Particulars: ME-180 (cervical carcinoma) HRE-bla reporter, beta-lactamase ratio, CoCl2, 17 h; activation: stronger effect = higher value. The gist of the method:
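In Opti-MEM containing 0.5% dialyzed FBS and 10 mM HEPES, ME-180 HRE-bla cells received a compound titration and EC50 CoCl2. They were incubated 17 hours, then CCF4-loaded 2.5 hours at room temperature before ratio reading.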

Where [18] appears, read: measured here: cell count channel max response.
The mark [19] stands for this setting: measured here: lipid channel max response.

Six molecules from PubChem BioAssay (NCATS) can be followed below.

Inconclusive results are not listed. Activity calls are given as the source filed them. Unless noted, calls follow the shape of the dose curve; as a rule, active = well fitted curve in the direction sought with a large enough effect; inconclusive = small, poorly fitted or top-dose-only effect, or another doubt; inactive = no such curve, though single readings can be large; an effect the other way counts as inactive or inconclusive.

Sequence of Glucocorticoid receptor (Homo sapiens) (P04150 whole entry, looked up): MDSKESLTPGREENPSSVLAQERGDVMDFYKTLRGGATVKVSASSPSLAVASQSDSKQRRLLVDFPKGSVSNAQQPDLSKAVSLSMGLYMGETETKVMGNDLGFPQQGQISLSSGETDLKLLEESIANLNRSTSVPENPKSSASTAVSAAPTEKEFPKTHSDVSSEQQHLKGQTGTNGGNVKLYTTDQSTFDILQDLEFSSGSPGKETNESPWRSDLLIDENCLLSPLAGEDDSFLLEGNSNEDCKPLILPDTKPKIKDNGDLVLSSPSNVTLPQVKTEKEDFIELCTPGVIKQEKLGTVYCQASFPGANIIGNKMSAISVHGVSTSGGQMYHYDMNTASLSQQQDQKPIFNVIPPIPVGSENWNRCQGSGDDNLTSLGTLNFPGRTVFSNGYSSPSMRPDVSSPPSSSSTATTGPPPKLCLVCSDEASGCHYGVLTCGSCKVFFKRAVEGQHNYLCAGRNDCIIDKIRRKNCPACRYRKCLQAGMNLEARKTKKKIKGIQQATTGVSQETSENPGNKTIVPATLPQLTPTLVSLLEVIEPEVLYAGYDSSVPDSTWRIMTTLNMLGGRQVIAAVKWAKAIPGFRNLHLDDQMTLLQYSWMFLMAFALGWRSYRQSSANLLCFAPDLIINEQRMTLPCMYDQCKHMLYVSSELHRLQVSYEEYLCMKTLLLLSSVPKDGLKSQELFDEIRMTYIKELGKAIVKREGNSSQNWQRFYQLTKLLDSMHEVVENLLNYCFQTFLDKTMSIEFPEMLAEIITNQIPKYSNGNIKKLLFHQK
Sequence of 3',5'-cyclic-AMP phosphodiesterase 4B (Homo sapiens) (Q07343 whole entry, looked up): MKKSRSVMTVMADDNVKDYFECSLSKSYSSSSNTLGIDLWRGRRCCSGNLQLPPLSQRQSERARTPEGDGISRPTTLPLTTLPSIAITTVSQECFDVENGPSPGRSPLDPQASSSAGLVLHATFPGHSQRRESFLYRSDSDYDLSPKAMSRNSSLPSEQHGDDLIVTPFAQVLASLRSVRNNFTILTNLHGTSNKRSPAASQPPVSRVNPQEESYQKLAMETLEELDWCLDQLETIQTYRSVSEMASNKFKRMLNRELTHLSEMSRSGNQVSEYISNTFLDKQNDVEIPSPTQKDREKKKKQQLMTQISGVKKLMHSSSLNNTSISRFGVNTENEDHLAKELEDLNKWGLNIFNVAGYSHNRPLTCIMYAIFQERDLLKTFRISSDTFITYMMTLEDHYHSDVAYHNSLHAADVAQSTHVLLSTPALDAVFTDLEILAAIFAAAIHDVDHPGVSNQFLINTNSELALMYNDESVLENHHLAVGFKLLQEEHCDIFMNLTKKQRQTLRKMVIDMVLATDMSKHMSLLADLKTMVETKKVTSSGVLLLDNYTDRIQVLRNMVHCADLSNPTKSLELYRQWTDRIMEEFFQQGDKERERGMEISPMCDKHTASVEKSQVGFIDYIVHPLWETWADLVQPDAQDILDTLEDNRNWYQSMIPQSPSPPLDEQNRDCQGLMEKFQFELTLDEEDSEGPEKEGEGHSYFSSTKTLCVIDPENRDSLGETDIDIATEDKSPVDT
Sequence of Lysosomal acid glucosylceramidase (Homo sapiens) (P04062 whole entry, looked up): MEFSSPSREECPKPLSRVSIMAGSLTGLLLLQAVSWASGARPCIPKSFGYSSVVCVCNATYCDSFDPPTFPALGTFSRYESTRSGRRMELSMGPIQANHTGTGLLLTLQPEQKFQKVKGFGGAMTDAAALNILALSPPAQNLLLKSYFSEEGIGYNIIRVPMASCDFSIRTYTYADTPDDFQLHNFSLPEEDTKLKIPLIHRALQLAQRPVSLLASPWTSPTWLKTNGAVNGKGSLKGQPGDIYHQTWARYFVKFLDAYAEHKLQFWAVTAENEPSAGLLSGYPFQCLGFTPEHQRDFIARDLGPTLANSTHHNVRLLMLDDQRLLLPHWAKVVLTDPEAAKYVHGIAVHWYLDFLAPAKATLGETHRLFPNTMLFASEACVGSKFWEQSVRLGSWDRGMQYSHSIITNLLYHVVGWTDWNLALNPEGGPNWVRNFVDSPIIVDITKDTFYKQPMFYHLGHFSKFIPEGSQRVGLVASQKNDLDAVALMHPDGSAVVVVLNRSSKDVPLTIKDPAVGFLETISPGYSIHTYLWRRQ
Sequence of Cytochrome P450 3A4 (Homo sapiens) (P08684 whole entry, looked up): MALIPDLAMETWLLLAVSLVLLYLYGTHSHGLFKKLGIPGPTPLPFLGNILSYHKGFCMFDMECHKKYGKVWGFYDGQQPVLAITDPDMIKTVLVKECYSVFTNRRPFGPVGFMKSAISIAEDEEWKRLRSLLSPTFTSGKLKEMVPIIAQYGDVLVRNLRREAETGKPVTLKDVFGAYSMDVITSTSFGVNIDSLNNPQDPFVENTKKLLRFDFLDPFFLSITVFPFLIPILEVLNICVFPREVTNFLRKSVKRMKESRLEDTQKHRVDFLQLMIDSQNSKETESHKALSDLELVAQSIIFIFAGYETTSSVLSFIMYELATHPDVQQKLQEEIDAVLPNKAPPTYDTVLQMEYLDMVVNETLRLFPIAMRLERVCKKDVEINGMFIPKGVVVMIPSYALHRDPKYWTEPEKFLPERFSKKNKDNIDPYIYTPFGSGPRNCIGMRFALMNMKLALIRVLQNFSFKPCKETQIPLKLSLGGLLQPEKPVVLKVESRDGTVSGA
Sequence of Ubiquitin carboxyl-terminal hydrolase 1 (Homo sapiens) (O94782 whole entry, looked up): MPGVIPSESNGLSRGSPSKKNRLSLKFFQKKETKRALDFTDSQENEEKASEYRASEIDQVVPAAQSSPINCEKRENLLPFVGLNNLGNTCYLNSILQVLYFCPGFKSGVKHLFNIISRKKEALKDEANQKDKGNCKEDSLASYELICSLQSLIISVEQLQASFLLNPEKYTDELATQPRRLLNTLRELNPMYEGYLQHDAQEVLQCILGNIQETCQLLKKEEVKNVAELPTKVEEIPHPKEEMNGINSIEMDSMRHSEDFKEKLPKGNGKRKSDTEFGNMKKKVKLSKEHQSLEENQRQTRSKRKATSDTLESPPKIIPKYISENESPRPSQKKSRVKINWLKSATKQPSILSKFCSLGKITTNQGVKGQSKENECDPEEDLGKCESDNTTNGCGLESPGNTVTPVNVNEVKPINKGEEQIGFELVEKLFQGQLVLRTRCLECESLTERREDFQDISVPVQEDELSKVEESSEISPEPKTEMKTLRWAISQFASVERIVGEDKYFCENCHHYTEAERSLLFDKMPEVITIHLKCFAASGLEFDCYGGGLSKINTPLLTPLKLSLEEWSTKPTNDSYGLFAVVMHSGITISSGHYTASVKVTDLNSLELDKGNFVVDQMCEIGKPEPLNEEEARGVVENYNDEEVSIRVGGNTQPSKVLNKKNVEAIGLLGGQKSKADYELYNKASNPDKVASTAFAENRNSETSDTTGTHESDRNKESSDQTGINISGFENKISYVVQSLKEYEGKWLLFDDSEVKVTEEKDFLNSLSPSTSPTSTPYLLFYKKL
Sequence of Dual specificity protein kinase CLK4 (Homo sapiens) (Q9HAZ1 whole entry, looked up): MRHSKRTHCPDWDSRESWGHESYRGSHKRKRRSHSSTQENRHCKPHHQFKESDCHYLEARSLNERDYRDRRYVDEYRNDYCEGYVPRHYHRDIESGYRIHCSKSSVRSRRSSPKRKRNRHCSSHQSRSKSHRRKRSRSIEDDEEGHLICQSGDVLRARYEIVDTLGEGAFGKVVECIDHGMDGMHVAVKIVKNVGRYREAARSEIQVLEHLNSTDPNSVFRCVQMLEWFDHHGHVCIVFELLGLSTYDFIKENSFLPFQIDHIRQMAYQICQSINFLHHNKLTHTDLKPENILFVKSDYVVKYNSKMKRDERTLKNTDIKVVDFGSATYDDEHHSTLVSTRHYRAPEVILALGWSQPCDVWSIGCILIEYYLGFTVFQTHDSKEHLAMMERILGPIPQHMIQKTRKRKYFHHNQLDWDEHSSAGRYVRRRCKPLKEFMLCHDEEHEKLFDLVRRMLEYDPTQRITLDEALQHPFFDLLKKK

In the case of `COc1ccccc1-c1ccc2ncnc(NCc3cnc(C)cn3)c2c1`, the Potency is > 11.4 µM (inactive) in experiment [1]; 6.31 µM (active) in experiment [3]; > 46 µM (inactive) in [6]; > 46 µM (inactive) in experiment [7]; 15.8 µM (active) in experiment [12]. For the same molecule, the activity change, negative = inhibition in [2] was -23.9% (inactive); in experiment [4] it was 3.25% (inactive); in experiment [11] it was 2.78% (inactive). In experiment [5], the activity, negative = inhibition is -25.2% (inactive). The Potency result in experiment [8], in experiment [9], in [10] and in [13] was “inactive” throughout. Moreover, the max response was 13.2% in [11] (setting [18]) and 14% in [11] (setting [19]).
Consider `Cc1ccccc1-c1ccc2ncnc(N3CCNCC3)c2c1`, for which the Potency was > 11.4 µM (inactive) in experiment [1]; 3.16 µM (active) in experiment [3]; > 46 µM (inactive) in experiment [6]; > 46 µM (inactive) in [7]; 20 µM (active) in experiment [12]; 31.6 µM (active) in experiment [14]. Further, the activity change, negative = inhibition in experiment [4] was -1.24% (inactive); in experiment [11] it was 6.61% (inactive). The activity, negative = inhibition in experiment [5] was 9.45% (inactive). Also, the Potency entry in experiment [8], in experiment [9], in [10] and in [13] was “inactive” throughout. In addition, the results for the max response in experiment [11] (setting [18]) and in [11] (setting [19]) were 4.98% and 8.2%, respectively.
For `O=c1c(-c2ccc(F)cc2)nc2cnc(N3CCOCC3)nc2n1C1CC1`, the Potency in experiment [1] was > 11.4 µM (inactive); in [6], > 9.22 µM (inactive); in [7], > 46 µM (inactive). The activity change, negative = inhibition is 16.2% (inactive) in experiment [2] and 5.31% (inactive) in [11]. In addition, the Potency entry in [3], in [8], in experiment [9], in experiment [12] and in [13] was “inactive” in each case. The max response in [11] (setting [18]) worked out at 17.4%; in experiment [11] (setting [19]), 19.7%.
In the case of `CN1CCN(c2ncc3nc(-c4cccc(C#N)c4)c(=O)n(C)c3n2)CC1`, the Potency was > 11.4 µM (inactive) in [1], 12.6 µM (active) in [3], > 9.22 µM (inactive) in [6] and > 46 µM (inactive) in experiment [7]. The activity change, negative = inhibition in [2] was 0.861% (inactive); in experiment [4], 13.1% (inactive); in experiment [11], 1.68% (inactive). The activity, negative = inhibition in [5] was -0.0628% (inactive). Also, the Potency entry in experiment [8], in [9], in experiment [12], in [15] and in [13] was “inactive” in each case. The max response is 0.187% in [11] (setting [18]) and 0.284% in experiment [11] (setting [19]).
For `COc1ccc(CNc2ccnc(-c3ccccc3CN(C)C)n2)c(OC)c1`, the Potency in experiment [3] was 15.8 µM (active); in experiment [6] it was > 46 µM (inactive); in experiment [7], > 46 µM (inactive); in experiment [16], 5.01 µM (active). Also, the results for the activity change, negative = inhibition in experiment [4] and in [11] were -25.3% (inactive) and 3.1% (inactive), respectively. In [5], the activity, negative = inhibition is 9.04% (inactive). The Potency result in experiment [8], in experiment [10], in experiment [12], in experiment [14], in experiment [15] and in [13] was “inactive” throughout. The results for the max response in [11] (setting [18]) and in [11] (setting [19]) were 26.9% and 28.6%, respectively.
For the molecule `FC(F)(F)c1ccccc1-c1ccc2ncnc(NCCN3CCOCC3)c2c1`, the Potency is 8.84 µM (active) in experiment [1], > 46 µM (inactive) in experiment [6] and > 46 µM (inactive) in experiment [7]. Further, the activity change, negative = inhibition in experiment [4] is 10.2% (inactive); in experiment [11] it was -5.53% (inactive). In experiment [5], the activity, negative = inhibition was -13.9% (inactive). Further, the Potency entry in experiment [8], in [12], in experiment [15] and in experiment [13] was “inactive” each time. For the same molecule, the activation in [17] is -0.346% (inactive). Further, the max response was 3.86% in experiment [11] (setting [18]) and -2.12% in experiment [11] (setting [19]).
